Source: PubChem BioAssay (NCATS)
Results filed as inconclusive are left out. Values without a mark were called inactive. The call rests on the fitted dose curve; in most records, active means well fitted inhibition curve with a large enough effect; inconclusive means small, poorly fitted or top-dose-only effect; inactive means flat fitted curve, though single readings scatter.

Target: Calcium and integrin-binding protein 1 (Homo sapiens) (UniProt Q99828)
Experiment: Primary qHTS for Identification of Calcium Integrin Binding Protein 1 (CIB1) Competitor (AID 1508620);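 further: GST tagged CIB1 binding a fluorescein labelled alphaIIb integrin peptide tracer; top concentration of the series differs between compounds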
Conditions: CIB1-GST / FITC-alphaIIb peptide fluorescence polarization; series mostly up to 114 µM; activity change, negative = inhibition: at the top concentration
In short: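 Fluorescence polarization competition: CIB1-GST (1 uM final) preincubated with compound 15 min at room temperature, then FITC-labeled alphaIIb peptide (100 nM final) added for another 15 min. Polarization read at Ex 480/Em 540.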
On the % scale 0 is the no-effect control and ±100 the full control effect.

Sequence of Calcium and integrin-binding protein 1 (Homo sapiens) (Q99828 whole entry, looked up): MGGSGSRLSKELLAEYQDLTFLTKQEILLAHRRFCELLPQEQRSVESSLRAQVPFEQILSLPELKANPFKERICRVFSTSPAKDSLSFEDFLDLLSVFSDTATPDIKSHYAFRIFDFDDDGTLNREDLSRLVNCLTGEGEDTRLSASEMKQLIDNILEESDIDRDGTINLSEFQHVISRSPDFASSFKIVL

Compound | activity change, negative = inhibition [%]
NC(=O)C1CCN(c2nc(-c3cccc4ccccc34)cs2)CC1 | -3.58
Cc1cc2c(s1)c1cnn(Cc3ccc(C(F)(F)F)cc3F)c(=O)c1n2C | 1.77
N#Cc1cc(NC(=O)Nc2nnc(-c3ccncc3)s2)ccc1-c1ccc[nH]1 | -3.1
Cn1nnnc1Sc1ncnc2scc(-c3ccc4c(c3)OCO4)c12 | 4.77
CC(C)Oc1ccc(C(=O)Nc2ccc(-c3nc4ccccc4[nH]3)cc2)cc1 | -1.55
Brc1ccccc1-c1nc(NCc2ccc(-c3cccnc3)cc2)c2ccccc2n1 | 5.55
CS(=O)(=O)c1ccc(C(=O)OCC(=O)N2Cc3ccccc3C2)cc1[N+](=O)[O-] | -29.6
Fc1cc(Nc2nc(-c3ccncc3)nc3ccccc23)ccc1N1CCCCC1 | 0.303
Cc1ccc(NS(=O)(=O)c2ccc3c(c2)N(C)C(=O)CO3)cc1C | -1.97
O=C(O)c1ccc(O)c2ncc(NCC3CCCN(CCc4ccccc4)C3)cc12 (configuration not stated) | -9.95
O=C(NCc1nnc(-c2cc3ccccc3[nH]2)s1)c1ccccc1 | 0.109
Clc1cccc(-c2ccc3ncnc(NCc4ccc5c(c4)OCO5)c3c2)c1 | 2.27
COc1ccc(-c2nc3ccccc3n2Cc2ccccc2)cc1COc1ccc(NC(C)=O)cc1 | 2.17
O=C(C1CCN(c2nc(-c3ccc(Br)cc3)cs2)CC1)N1CCNCC1 | -5.33
Cc1ccc2c(c1)/C(=C\c1cc(Cl)c(O)c(Cl)c1)C(=O)N2 | -13.1
FC(F)(F)c1ccccc1-c1nc(NCc2ccc(-c3ccccc3)cc2)c2ccccc2n1 | 2.55
COc1ccc(C2=Nn3c(nnc3-c3ccc(OC)c(OC)c3)SC2)cc1OC | 1.49
